Results on 26 compounds are retold here after PubChem BioAssay (NCATS).

Unmarked numbers belong to inactive results. Records with an inconclusive call do not appear. Calls of active or inactive are those of the source. Unless noted, the call rests on the fitted dose curve; in most records, active means well fitted curve in the direction sought with a large enough effect; inconclusive means small, poorly fitted or top-dose-only effect, or another doubt; inactive means no such curve, though single readings can be large; an effect the other way counts as inactive or inconclusive.

The nature of test [1]: NCATS anti-infectives library activity on HEK293 viability as a counter-qHTS vs the C. elegans viability qHTS (AID 1745854).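 Further: HEK293 cells exposed to compounds for 24 hr before the viability read.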 Further: potency means the concentration at half of the fitted maximal effect. An outline of the steps:
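Compound titrations (final up to 41.7 uM) were incubated with HEK293 cells for 24 hr at 37C under 5% CO2. Viable cells were quantified with CellTiter-Glo after 10 min at ambient temperature.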

The target of test [2] is Glutathione peroxidase 1 (Homo sapiens) (UniProt P07203). Description: Primary qHTS Assay for Inhibitors of Recombinant Selenoprotein Glutathione Peroxidase 1 (GPX1) (AID 1845191). Further: nearly all actives have a fitted effect of over 65% in size. An outline of the steps:
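GPX1 10 nM, GR 100 nM, GSH 1 mM, NADPH 0.5 mM, CHP 0.5 mM (final). 30-min cpd preincubation, RT. Ex340/Em450 read t=0, t=15 min.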
(qHTS replaces the single test concentration by a dilution series.)

Test [3] addresses Phospholipid hydroperoxide glutathione peroxidase GPX4 (Homo sapiens) (UniProt P36969). Description: Primary qHTS Assay for Inhibitors of Recombinant Selenoprotein Glutathione Peroxidase 4 (GPX4) (AID 1845192). Further: nearly all actives have a fitted effect of over 65% in size. Further: potency means the concentration at half of the fitted maximal effect. The method in brief: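 qHTS, GR-coupled: GPX4 200 nM + cpd 30 min RT → GSH 1 mM, NADPH 0.5 mM, GR 100 nM → CHP 0.5 mM start; fluor 340/450 at t0 and t15 min; no-enzyme wells as control.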

Test [4] in a line: AP1 Signaling Pathway (AID 357; active means well fitted curve in either direction with a large enough effect, not every such curve was filed as active;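 further: ME-180 reporter cells stimulated with EGF at its EC50 level; on the % scale 0 is the no-effect control and ±100 the full control effect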). The note with it: ME-180 (cervical carcinoma) AP-1-bla reporter, EGF-induced, beta-lactamase ratio, 5 h; at 7.69 µM (top of the series) unless noted. An outline of the steps:
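In this screen, ME-180 cells in Opti-MEM with 0.5% dialyzed FBS received EC50 EGF and compound titrations for 5 h. AP-1 reporter beta-lactamase was detected via CCF4 ratio, giving AC50 for positive and negative modulators.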

Test [5] concerns the target Ubiquitin carboxyl-terminal hydrolase 1 (Homo sapiens) (UniProt O94782). Description: Inhibitors of USP1/UAF1: Pilot qHTS (AID 504865).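 Further: rhodamine fluorescence freed from ubiquitin-rhodamine substrate followed over time; top concentration of the series differs between compounds; on the % scale 0 is the no-effect control and ±100 the full control effect; nearly all actives have a fitted effect of over 35% in size.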 The method in brief:
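In 50mM HEPES pH 7.8 containing 0.5mM EDTA, 1mM TCEP, 0.1 mg/ml BSA and 0.01% Tween-20, 1nM USP1/UAF1 is exposed to compound for 15 min, then Ub-Rho (150nM final) is added and fluorescence is read over time.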

Test [6] concerns the target Cytochrome P450 3A4 (Homo sapiens) (UniProt P08684). Description: qHTS Assay for Inhibitors and Substrates of Cytochrome P450 3A4 (AID 884). Further: on the % scale 0 is the no-effect control and ±100 the full control effect; nearly all actives have a fitted effect of over 50% in size. An outline of the steps: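 Luminescent readout of luciferin produced by CYP3A4 (20 nM) dealkylation of Luciferin-PPXE, 25 uM (its KM). NADPH-driven reaction ran 60 min at RT after 10 min compound preincubation; data scaled to 57 uM ketoconazole as 100% inhibition.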

Test [7] deals with Mitogen-activated protein kinase 10 (Mus musculus) (UniProt Q61831). Description: JNK3 AlphaScreen Assay (AID 530; active means well fitted curve in either direction with a large enough effect, not every such curve was filed as active;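 further: kinase came from lysate of stimulated human HepG2 cells; signal reports phosphorylation of biotinylated GST-cJun 1-79 at Ser73 with 10 µM ATP; on the % scale 0 is the no-effect control and ±100 the full control effect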). An outline of the steps:
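Biotinylated GST-cJun(1-79) served as substrate for JNK3 in HepG2 lysates stimulated with IL-1beta and TNF-alpha. ATP was 10 uM final, pH 7.6. Ser73 phosphorylation was quantified by AlphaScreen (680 nm excitation).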
On the technique in general: In Alpha technology, singlet oxygen from a donor bead excites a nearby acceptor bead.

The target in test [8] is Lysosomal acid glucosylceramidase (Homo sapiens) (UniProt P04062). Description: Glucocerebrosidase-p2 (AID 348; in the data active means potency below about 10 µM; further: potency means the concentration at half of the fitted maximal effect). The note with it: purified GBA, blue fluorogenic substrate, 40 min. The method in brief: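 Normal human glucocerebrosidase (0.2 nM) with blue fluorogenic substrate (80 uM final) in citrate/phosphate pH 5.9 with 10mM sodium taurocholate, 0.01% tween-20; 40 min RT, NaOH/glycine stop; fluorescence Ex 365/Em 440; AC50 from a titration from 0.6 nM upwards.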

Test [9] deals with Cytochrome P450 1A2 (Homo sapiens) (UniProt P05177). Description: p450-cyp1a2 (AID 410; calls by dose curve; further: potency means the concentration at half of the fitted maximal effect). The method in brief: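 Read-out is luminescence from luciferin produced by CYP1A2 demethylation of Luciferin-ME (100uM, at Km). Detection reagent stopped the 60 min NADPH-dependent reaction; signals were normalized to 57 uM furafylline.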
Test [10] is described as follows: NFAT Signaling Pathway (AID 444; active means well fitted curve in either direction with a large enough effect, not every such curve was filed as active;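 further: carbachol stimulus at about its EC50 of 1 µM final; on the % scale 0 is the no-effect control and ±100 the full control effect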). The note with it: Jurkat NFAT-bla M1, carbachol, beta-lactamase ratio, 5 h; at 7.69 µM (top of the series) unless noted. An outline of the steps: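 Jurkat cells carrying an NFAT-driven β-lactamase reporter and co-transfected muscarinic M1 receptor were treated with compound plus carbachol (1 uM final, an EC50 level) for 5 h at 37 °C. CCF4 loading followed for 1 h at RT; 460/530 nm ratio gave %activity.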

The nature of test [11]: Stat Signaling Pathway (AID 446; active means well fitted curve in either direction with a large enough effect, not every such curve was filed as active;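 further: ME-180 cervical cancer cells given 40 pM IL-6 alongside compound; SIE-controlled beta-lactamase reporter measured as 460/530 nm FRET emission ratio; on the % scale 0 is the no-effect control and ±100 the full control effect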). The method in brief:
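FRET read-out (405 nm excitation, 460/530 nm emission) of a beta-lactamase reporter under a STAT-inducible element in ME-180 cervical carcinoma cells. Cells with compound receive 40 pM IL-6 for 5 h. Values are normalised to AC90 stimulation and AC90 JAK-inhibitor controls.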

Test [12] concerns the target Glucocorticoid receptor (Homo sapiens) (UniProt P04150). Description: GR-GFP Redistribution (AID 450;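 active means compounds whose dose series gives a full or clear partial fitted curve of increased nuclear translocation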; further: potency means the concentration at half of the fitted maximal effect). The settings on record: U2OS GR-GFP nuclear translocation, laser cytometry, 2 h.
Test [13] has the same target. Description: GR-EFC Redistribution (AID 451; calls by dose curve; further: potency means the concentration at half of the fitted maximal effect). The settings on record: CHO-K1 GR-EFC translocation, beta-gal luminescence, 2 h. An outline of the steps: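 CHO-K1 cells stably expressing nuclear-localized β-gal enzyme acceptor and GR fused C-terminally to the enzyme donor fragment; ligand-driven nuclear translocation restores β-gal by complementation. Compounds titrated up to 46 uM final, 2 h at 37 °C; luminescence read.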

Test [14] deals with 3',5'-cyclic-AMP phosphodiesterase 4B (Homo sapiens) (UniProt Q07343). Description: qHTS Assay for Inhibitors of PDE-IV (AID 607; active means well fitted activation curve with a large enough effect in the main read-out, with a control signal flat, not every such curve was filed as active; further: % of control where 0% means no effect). An outline of the steps: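 Cell-based read-out of cAMP via a modified cyclic nucleotide-gated channel and membrane potential dye (535/590 nm) in HEK293 cells expressing PDE4 endogenously. Compounds tested up to 22.9 uM final; 100 uM RO 20-1724 reference.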

Test [15] addresses Dual specificity protein kinase CLK4 (Homo sapiens) (UniProt Q9HAZ1). Description: qHTS Assay for Inhibitors of CDC-like Kinase 4 (Kinase-Glo Assay) (AID 1770). Further: on the % scale 0 is the no-effect control and ±100 the full control effect; nearly all actives have a fitted effect of over 65% in size. An outline of the steps: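 Substrate mix (RS peptide 100 uM, ATP 1 uM) dispensed, compound pinned in, then Clk4 added to 25 nM final. Incubated 4.5 h at RT; Kinase-Glo reagent added, luminescence read after 5 min.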
Test [16] shares this target. Description: qHTS Assay for Inhibitors of CDC-like Kinase 4 (ADP-Glo Assay) (AID 1771). Further: on the % scale 0 is the no-effect control and ±100 the full control effect; nearly all actives have a fitted effect of over 70% in size. The method in brief: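 In this ADP-Glo format, 1 uM ATP and 100 uM RS peptide served as substrates for 25 nM Clk4 in Mg2+/EGTA/DTT/Triton buffer; reactions ran 1 hr at room temperature before luminescent ADP quantification.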
For test [17] the target is unchanged. Description: qHTS Assay for Inhibitors of CDC-like Kinase 4 (ADP-FP Assay) (AID 1795).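 Further: recombinant human CLK4 phosphorylating RS repeat peptide at 1 µM ATP; on the % scale 0 is the no-effect control and ±100 the full control effect; nearly all actives have a fitted effect of over 60% in size.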 An outline of the steps: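 Clk4 6.25 nM; RS peptide 100 uM; ATP 1 uM; 25 mM Tris pH 7.5, 10 mM MgCl2; 1 h reaction. ADP detected via antibody/orange tracer FP displacement; TG003 positive control.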

Sequence of Glutathione peroxidase 1 (Homo sapiens) (P07203 whole entry, looked up): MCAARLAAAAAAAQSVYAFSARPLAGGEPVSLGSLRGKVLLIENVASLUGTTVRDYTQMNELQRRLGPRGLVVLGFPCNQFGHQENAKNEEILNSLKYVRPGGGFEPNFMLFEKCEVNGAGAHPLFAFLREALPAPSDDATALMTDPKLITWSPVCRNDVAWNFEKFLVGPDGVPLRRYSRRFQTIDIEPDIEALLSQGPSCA
Sequence of Dual specificity protein kinase CLK4 (Homo sapiens) (Q9HAZ1 whole entry, looked up): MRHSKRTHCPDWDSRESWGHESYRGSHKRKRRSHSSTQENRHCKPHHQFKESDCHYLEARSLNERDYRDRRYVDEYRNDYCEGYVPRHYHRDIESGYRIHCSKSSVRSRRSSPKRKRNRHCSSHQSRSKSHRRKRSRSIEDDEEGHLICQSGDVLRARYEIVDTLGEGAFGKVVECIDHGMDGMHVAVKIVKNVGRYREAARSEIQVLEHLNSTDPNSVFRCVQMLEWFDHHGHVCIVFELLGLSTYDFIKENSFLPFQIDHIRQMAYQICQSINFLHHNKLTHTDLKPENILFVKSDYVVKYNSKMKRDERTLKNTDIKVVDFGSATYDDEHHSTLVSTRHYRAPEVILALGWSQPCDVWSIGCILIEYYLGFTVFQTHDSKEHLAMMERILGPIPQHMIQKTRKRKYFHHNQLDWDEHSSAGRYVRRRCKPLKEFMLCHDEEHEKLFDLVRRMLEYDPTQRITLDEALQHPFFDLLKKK
Sequence of Ubiquitin carboxyl-terminal hydrolase 1 (Homo sapiens) (O94782 whole entry, looked up): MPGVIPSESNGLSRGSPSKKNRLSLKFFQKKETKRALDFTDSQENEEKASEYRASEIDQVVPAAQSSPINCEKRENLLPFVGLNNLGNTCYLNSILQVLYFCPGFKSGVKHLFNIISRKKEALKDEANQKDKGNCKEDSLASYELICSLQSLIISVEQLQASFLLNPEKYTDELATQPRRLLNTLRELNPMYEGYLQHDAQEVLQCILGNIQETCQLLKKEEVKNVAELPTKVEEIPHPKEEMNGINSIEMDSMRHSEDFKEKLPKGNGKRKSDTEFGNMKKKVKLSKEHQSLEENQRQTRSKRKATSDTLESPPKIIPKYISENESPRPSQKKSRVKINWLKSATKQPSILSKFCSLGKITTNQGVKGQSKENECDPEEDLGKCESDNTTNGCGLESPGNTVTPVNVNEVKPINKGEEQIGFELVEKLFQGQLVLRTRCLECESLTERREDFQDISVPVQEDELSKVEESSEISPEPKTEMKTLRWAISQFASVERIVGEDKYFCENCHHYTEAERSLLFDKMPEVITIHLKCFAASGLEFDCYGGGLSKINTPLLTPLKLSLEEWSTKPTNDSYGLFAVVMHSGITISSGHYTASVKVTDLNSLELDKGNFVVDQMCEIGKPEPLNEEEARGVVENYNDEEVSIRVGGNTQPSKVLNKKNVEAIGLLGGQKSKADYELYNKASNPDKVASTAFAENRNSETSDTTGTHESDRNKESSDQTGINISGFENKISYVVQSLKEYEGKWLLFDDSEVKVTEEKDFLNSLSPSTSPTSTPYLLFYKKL
Sequence of Phospholipid hydroperoxide glutathione peroxidase GPX4 (Homo sapiens) (P36969 whole entry, looked up): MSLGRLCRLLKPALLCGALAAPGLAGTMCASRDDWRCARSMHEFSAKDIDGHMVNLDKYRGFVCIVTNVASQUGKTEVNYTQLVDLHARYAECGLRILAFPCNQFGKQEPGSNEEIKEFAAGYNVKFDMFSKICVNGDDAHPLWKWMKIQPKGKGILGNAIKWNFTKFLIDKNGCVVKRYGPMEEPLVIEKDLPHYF
Sequence of Glucocorticoid receptor (Homo sapiens) (P04150 whole entry, looked up, the tested form may be a part): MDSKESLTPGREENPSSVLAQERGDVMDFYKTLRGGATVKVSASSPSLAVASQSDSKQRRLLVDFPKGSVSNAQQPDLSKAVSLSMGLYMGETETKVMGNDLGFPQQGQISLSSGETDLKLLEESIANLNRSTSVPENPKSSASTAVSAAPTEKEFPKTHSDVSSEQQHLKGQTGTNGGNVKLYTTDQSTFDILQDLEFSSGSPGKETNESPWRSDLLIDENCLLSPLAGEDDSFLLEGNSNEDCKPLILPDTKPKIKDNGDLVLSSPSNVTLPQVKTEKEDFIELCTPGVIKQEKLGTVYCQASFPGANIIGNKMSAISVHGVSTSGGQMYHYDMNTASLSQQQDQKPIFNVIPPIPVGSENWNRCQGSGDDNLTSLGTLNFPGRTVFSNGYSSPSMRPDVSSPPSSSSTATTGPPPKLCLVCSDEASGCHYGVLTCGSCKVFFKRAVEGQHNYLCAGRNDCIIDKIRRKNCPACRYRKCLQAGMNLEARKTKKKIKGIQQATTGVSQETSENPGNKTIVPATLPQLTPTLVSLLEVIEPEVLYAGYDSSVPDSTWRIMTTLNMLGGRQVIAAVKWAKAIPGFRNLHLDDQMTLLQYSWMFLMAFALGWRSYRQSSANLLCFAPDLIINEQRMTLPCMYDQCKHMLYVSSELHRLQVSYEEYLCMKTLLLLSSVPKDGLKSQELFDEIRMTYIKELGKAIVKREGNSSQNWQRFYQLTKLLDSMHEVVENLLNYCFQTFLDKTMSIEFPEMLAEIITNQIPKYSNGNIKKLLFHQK
Sequence of Cytochrome P450 3A4 (Homo sapiens) (P08684 whole entry, looked up): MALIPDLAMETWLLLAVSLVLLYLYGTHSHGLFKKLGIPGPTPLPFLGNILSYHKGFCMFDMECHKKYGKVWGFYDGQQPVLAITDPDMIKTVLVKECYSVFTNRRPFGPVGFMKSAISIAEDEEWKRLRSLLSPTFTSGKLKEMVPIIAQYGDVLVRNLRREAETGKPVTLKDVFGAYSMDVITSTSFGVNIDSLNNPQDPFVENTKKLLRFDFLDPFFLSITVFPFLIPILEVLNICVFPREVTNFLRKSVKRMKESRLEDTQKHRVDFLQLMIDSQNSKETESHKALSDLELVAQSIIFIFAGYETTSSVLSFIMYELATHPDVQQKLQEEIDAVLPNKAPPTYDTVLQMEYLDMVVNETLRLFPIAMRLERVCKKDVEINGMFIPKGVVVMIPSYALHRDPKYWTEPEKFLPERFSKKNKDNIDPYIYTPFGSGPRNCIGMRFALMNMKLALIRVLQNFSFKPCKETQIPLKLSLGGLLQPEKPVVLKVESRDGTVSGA
Sequence of Cytochrome P450 1A2 (Homo sapiens) (P05177 whole entry, looked up): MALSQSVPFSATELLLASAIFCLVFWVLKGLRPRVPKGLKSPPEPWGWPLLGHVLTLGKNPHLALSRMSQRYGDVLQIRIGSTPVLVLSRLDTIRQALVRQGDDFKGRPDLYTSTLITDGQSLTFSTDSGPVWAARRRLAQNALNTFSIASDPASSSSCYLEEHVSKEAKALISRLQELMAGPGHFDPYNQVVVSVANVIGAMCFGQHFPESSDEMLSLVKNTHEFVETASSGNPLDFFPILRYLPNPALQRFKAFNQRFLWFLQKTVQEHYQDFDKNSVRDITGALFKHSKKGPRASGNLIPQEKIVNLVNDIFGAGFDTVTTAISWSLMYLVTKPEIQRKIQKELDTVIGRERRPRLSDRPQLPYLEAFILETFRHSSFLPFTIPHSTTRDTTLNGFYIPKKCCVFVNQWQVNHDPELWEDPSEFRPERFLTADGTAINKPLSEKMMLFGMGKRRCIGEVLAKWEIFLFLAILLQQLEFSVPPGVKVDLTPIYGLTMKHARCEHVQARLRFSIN
Sequence of 3',5'-cyclic-AMP phosphodiesterase 4B (Homo sapiens) (Q07343 whole entry, looked up): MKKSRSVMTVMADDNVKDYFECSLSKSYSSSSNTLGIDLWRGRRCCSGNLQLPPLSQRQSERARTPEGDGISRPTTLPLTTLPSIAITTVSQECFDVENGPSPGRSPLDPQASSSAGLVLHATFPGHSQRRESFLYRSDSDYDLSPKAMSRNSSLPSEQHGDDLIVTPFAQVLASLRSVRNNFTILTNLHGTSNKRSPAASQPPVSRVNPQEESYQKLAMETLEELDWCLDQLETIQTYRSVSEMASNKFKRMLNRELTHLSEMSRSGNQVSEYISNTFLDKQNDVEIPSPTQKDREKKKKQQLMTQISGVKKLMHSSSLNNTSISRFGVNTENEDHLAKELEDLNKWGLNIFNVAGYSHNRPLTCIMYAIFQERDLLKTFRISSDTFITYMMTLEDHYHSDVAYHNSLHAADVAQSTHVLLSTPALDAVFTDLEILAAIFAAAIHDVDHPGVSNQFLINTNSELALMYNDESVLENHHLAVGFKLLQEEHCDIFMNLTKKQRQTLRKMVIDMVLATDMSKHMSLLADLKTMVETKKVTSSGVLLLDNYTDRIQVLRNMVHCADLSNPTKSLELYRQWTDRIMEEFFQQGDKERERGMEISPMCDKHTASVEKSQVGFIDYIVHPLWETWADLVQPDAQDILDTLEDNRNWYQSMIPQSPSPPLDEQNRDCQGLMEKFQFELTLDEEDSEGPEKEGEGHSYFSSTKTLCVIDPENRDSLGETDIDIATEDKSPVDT
Sequence of Lysosomal acid glucosylceramidase (Homo sapiens) (P04062 whole entry, looked up): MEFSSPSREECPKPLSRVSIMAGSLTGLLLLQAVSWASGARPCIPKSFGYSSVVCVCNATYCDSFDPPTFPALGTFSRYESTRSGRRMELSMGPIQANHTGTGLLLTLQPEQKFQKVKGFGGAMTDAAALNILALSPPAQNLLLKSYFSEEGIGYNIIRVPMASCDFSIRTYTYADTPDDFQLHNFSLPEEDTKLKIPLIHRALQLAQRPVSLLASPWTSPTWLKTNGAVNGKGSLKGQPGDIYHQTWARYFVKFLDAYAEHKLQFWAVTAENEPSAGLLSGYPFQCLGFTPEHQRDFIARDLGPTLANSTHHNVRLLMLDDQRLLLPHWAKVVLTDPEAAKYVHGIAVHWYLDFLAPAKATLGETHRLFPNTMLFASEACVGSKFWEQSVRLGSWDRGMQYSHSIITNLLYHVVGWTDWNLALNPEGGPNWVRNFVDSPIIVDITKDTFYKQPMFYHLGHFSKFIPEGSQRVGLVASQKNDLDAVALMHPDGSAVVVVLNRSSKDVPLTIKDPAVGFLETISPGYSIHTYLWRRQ

With `C=C[C@@H]1C[C@]1(NC(=O)[C@@H]1C[C@@H](Oc2ncc(OC)c3ccc(Cl)cc23)CN1C(=O)[C@@H](NC(=O)OC(C)(C)C)C(C)(C)C)C(=O)NS(=O)(=O)C1CC1`, the Potency result in test [1] and in test [2] was “inactive” in each case.

With `COc1ccc(C2C(C#N)=C(N)OC3=C2C(=O)CC(c2cccc4ccccc24)C3)cc1` (stereo not given), the Potency entry in [1] is “inactive”.

Turning to `Cc1cccc(C)c1N(CC(=O)Nc1ccc(-c2ncon2)cc1)C(=O)C1CCS(=O)(=O)CC1`, the Potency result in [1] is “inactive”.

As for `CC(=O)N[C@@H](CC(C)C)C(=O)N[C@@H](CC(C)C)C(=O)N[C@H](C=O)CCCN=C(N)N`, the Potency result in [1] is “inactive”.

For the compound `CN(C)c1nc2c(Br)c(Br)c(Br)c(Br)c2n1CC(=O)O`, the Potency result in test [1] is “inactive”.

On to `O=C(O)[C@H]1O[C@@H](Oc2cc3oc(-c4ccc(O)cc4)cc(=O)c3c(O)c2O)[C@H](O)[C@@H](O)[C@@H]1O`, for which the Potency entry in test [1] was “inactive”.

With `COC(=O)c1cc(O)c(O)c(O)c1`, the Potency entry in [1] was “inactive”.

For the compound `C[C@@H]1O[C@@H](O[C@@H]2[C@@H](O)[C@H](OCCc3ccc(O)c(O)c3)O[C@H](CO)[C@H]2OC(=O)/C=C/c2ccc(O)c(O)c2)[C@H](O)[C@H](O)[C@H]1O`, in test [1], the Potency entry was “inactive”.

As to `Nc1cc(F)ccc1NC(=O)/C=C/c1cnn(C/C=C/c2ccccc2)c1`, the Potency result in test [1] is “inactive”.

On to `CC1(C)CC[C@]2(C(=O)O)CC[C@]3(C)C(=CC[C@@H]4[C@@]5(C)CC[C@H](O)C(C)(C)[C@@H]5CC[C@]43C)[C@@H]2C1`, for which the Potency result in test [1] and in test [2] was “inactive” in each case.

Turning to `CC(C)C[C@H](NC(=O)[C@H]1O[C@@H]1C(=O)O)C(=O)NCCCCN=C(N)N`, the Potency entry in [1] and in test [2] was “inactive” in each case.

As to `COC(=O)N[C@H](C(=O)N1CCC[C@H]1C(=O)Nc1ccc([C@@H]2CC[C@@H](c3ccc(NC(=O)[C@@H]4CCCN4C(=O)[C@@H](NC(=O)OC)C(C)C)cc3)N2c2ccc(C(C)(C)C)cc2)cc1)C(C)C`, the Potency result in test [1] and in test [2] was “inactive” throughout.

For `O=C(O)CCCN1CCC(O[C@@H](c2ccc(Cl)cc2)c2ccccn2)CC1`, the Potency result in [1], in [2] and in test [3] was “inactive” each time.

For the compound `CCC(C)n1ncn(-c2ccc(N3CCN(c4ccc(OCC5COC(Cn6cncn6)(c6ccc(Cl)cc6Cl)O5)cc4)CC3)cc2)c1=O` (stereo not given), in test [4], the activity change, negative = inhibition was -2.36% [at 17.2 µM]. In addition, the Potency result in test [5], in [1], in [2] and in test [3] was “inactive” in each case.

Consider `O=C(Nc1ccccc1)c1ccccc1O`, for which the Potency entry in test [1] is “inactive”.

As to `CCCCCCCCCCCCCCCCn1cc[n+](Cc2ccccc2)c1C`, in test [1], the Potency was 11.2 µM (active).

`O=C1O[C@H]2[C@H](OC(O)[C@@H]2O)[C@@H]1O` (stereo not given in full): the Potency entry in test [1], in test [2] and in [3] was “inactive” in each case.

Consider `COC(=O)N[C@H](C(=O)N1CCC[C@H]1c1ncc(-c2ccc3c(c2)O[C@@H](c2ccccc2)n2c-3cc3cc(-c4cnc([C@@H]5CCCN5C(=O)[C@@H](NC(=O)OC)C(C)C)[nH]4)ccc32)[nH]1)C(C)C`, for which the Potency entry in test [1] is “inactive”. Also, the Potency in test [3] is 6.31 µM (active).

Consider `O=C1CC(c2ccccc2)Oc2ccccc21` (stereo not given), for which the Potency entry in [6], in test [5] and in test [1] was “inactive” throughout.

For the compound `CC(C)C[C@H](NC(=O)CNC(=O)c1cc(Cl)ccc1Cl)B1OC(=O)C(CC(=O)O)(CC(=O)O)O1`, the Potency entry in test [2] and in test [3] was “inactive” in each case.

With `CC12CCC(CC1=O)C2(C)C` (stereo not given), the Potency entry in test [7] and in [1] was “inactive” each time.

In the case of `C=C[C@@H]1C[C@]1(NC(=O)[C@@H]1C[C@@H]2CN1C(=O)[C@H](C(C)(C)C)NC(=O)O[C@@H]1C[C@H]1CCCCCc1nc3ccc(OC)cc3nc1O2)C(=O)NS(=O)(=O)C1CC1`, the Potency result in [1] was “inactive”. Also, in test [3], the Potency is 5.62 µM (active).

`COc1ncc2nc(CCc3ccccc3)c(=O)n(-c3ccccc3)c2n1`: the Potency in test [8] is above 11.4 µM; in [9], 12.6 µM (active); in test [12], above 9.22 µM; in test [13] it was above 46 µM. The activity change, negative = inhibition in [4] was -22.4%; in test [10], -14.3%. For the same compound, the compound was called inactive in test [11]. Moreover, the Potency result in test [7], in [14], in [15], in test [16], in test [17] and in test [5] was “inactive” throughout.

Consider `CC(C)(C)NC(=O)N[C@H](C(=O)N1C[C@H]2[C@@H]([C@H]1C(=O)NC(CC1CCC1)C(=O)C(N)=O)C2(C)C)C(C)(C)C` (stereo not given in full), for which the Potency entry in [1], in test [2] and in [3] was “inactive” in each case.

Regarding `COC[C@H]1C[C@@H](c2ncc(-c3ccc4c(c3)COc3cc5c(ccc6[nH]c([C@@H]7CC[C@H](C)N7C(=O)[C@@H](NC(=O)OC)C(C)C)nc65)cc3-4)[nH]2)N(C(=O)[C@H](NC(=O)OC)c2ccccc2)C1`, the Potency entry in test [1] and in test [2] was “inactive” in each case.

In the case of `CCCCCCCCCCCCCCCCOc1nc2ccc(C)cc2c(=O)o1`, the Potency result in [1] and in test [2] was “inactive” each time.
